Screens deposited in PubChem BioAssay by NMMLSC.
An excerpt weighted towards active compounds, which were near 1.2% of everything screened.
RGS16-Gao – RGS16-Galphao interaction regulator (human). bead-based flow cytometry RGS16-Galphao binding, fluorescence; actives lie on both sides. 220,000 tested, 0.38% active. O15492+P09471. binding response (% of control), % at 10 µM. AID 1441;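 also: Galphao activated by GDP with aluminum fluoride before binding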
RGS4-Gao reg – modulates binding of RGS4 to human Galphao | Multiplexed bead flow cytometry; actives lie on both sides | AID 1415 | binding response (% of control), % at 10 µM | 220,000 tested, 0.33% active | P09471; in the data active = binding response below about 49% or above about 150%; inactive = in between;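 also: fluorescent Galphao activated with aluminum fluoride binding bead-coupled RGS4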
Target sequence (P09471 whole entry, looked up): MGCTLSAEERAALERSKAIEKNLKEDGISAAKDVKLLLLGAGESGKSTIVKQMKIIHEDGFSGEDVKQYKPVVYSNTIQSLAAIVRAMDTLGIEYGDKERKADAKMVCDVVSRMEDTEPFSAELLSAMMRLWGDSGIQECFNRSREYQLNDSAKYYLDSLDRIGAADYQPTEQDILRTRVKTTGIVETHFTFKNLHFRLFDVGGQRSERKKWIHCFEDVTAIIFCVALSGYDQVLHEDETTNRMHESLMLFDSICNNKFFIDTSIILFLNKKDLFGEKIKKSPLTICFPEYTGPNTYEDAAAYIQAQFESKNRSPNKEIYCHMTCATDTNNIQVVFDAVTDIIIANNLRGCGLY
RGS8-Gao – modulates binding of RGS8 to human Galphao | P09471 | multiplexed bead flow cytometry; actives lie on both sides | response (percent of control binding), % at 10 µM | 220,000 tested, 0.34% active; in the data active = response below about 60% or above about 140%; inactive = in between;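 also: Galphao activated as the GDP aluminium fluoride complex binding bead-coupled RGS8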
GSH bead fluor – compound fluoresces at 488/530 nm on GSH beads; fluorescence (KMESF) at 10 µM; GSH beads flow cytometry, compound fluorescence 488/530 nm; hits give high values; AID 1776; 190,000 tested, 0.25% active; in the data active = fluorescence above about 89;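 also: glutathione beads carrying GST-tagged Bcl family fusion proteins plus one bare bead set; values are compound well signal with DMSO vehicle wells as background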
RGS7-Gao – human RGS7-Galphao interaction regulation; P09471; Multiplexed bead flow cytometry, RGS7-Galphao binding; actives lie on both sides; binding response (% of control), % at 10 µM; 220,000 tested, 0.35% active; AID 1439; in the data active = binding response below about 49% or above about 150%; inconclusive = no clear call, values can overlap the other calls; inactive = in between;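 also: fluorescent Galphao held in activated GDP-AlF4 state binding bead-coupled RGS7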
Avidin bead fluor – compound fluoresces at 488/530 nm on avidin beads | 220,000 tested, 0.38% active | compound fluorescence 488/530 nm, flow cytometry; hits give high values | fluorescence (KMESF) at 10 µM; in the data active = fluorescence above about 47
RGS-Gao – modulates binding between human RGS4 and Galphao | shares compounds with RGS16-Gao | multiplexed bead flow cytometry, RGS–Galpha-o binding | RGS4–Galpha-o binding response, % at 10 µM | 1,600 tested, 99% active;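 also: fluorescently labeled Galpha-o bound to GDP with aluminium fluoride binding biotinylated RGS beads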
Avidin counter – interferes with biotinylated probe binding to avidin beads; inhibition, % at 10 µM; 1,700 tested, under 10 active; streptavidin beads, fluorescein-biotin binding, flow cytometry; AID 1783; shares compounds with RGS16-Gao;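 active = inhibition above 50%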;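 also: median green fluorescence of gated singlet beads compared with DMSO control wells; 0% = DMSO wells and 100% = complete loss of bead fluorescence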
RGS8-Gao confirm – confirmation of regulators of human RGS8-Galphao interaction; 1,700 tested, 3% active; shares compounds with RGS16-Gao; AID 1836; bead-based flow cytometry RGS8-Galphao binding, fluorescence; actives lie on both sides; binding response (% of control), % at 10 µM; in the data active = binding response below about 72% or above about 130%; inactive = in between;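 also: Galphao activated as GDP AlF4 complex before binding bead RGS8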
RGS7-Gao confirm – RGS7-Galphao interaction regulation, single point confirmation | bead-based flow cytometry RGS7-Galphao binding; actives lie on both sides | response (percent of control binding), % at 10 µM | 1,700 tested, 7.8% active | AID 1837 | shares compounds with RGS16-Gao; in the data active = response below about 75% or above about 130%; inactive = in between;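 also: fluorescent Galphao activated with GDP and aluminum fluoride binding bead-coupled RGS7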
RGS16-Gao single – confirmation of regulators of human RGS16-Galphao interaction; bead-based flow cytometry, RGS16-Galphao binding; actives lie on both sides; response (% of control binding), % at 10 µM; 1,700 tested, 4% active; shares compounds with RGS16-Gao; in the data active = response below about 74% or above about 130%; inactive = in between;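 also: Galphao activated as the GDP aluminium fluoride complex binding bead-coupled RGS16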
RGS4-Gao confirm – confirmation of regulators of human RGS4-Galphao interaction | AID 1840 | binding response (% of control), % at 10 µM | 1,700 tested, 4% active | RGS4-Galphao binding, multiplexed bead flow cytometry; actives lie on both sides | shares compounds with RGS16-Gao; in the data active = binding response below about 74% or above about 130%; inactive = in between
RGS19-Gao single – RGS19-Galphao interaction regulation, single point confirmation; bead-based flow cytometry RGS19-Galphao binding; actives lie on both sides; response (percent of control binding), % at 10 µM; shares compounds with RGS16-Gao; 1,700 tested, 5% active; in the data active = response below about 50% or above about 160%; inactive = in between;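 also: 100% = no compound control and 0% = blank background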
Target sequence (P09471 whole entry, looked up): as above
Target sequence (P49795 whole entry, looked up): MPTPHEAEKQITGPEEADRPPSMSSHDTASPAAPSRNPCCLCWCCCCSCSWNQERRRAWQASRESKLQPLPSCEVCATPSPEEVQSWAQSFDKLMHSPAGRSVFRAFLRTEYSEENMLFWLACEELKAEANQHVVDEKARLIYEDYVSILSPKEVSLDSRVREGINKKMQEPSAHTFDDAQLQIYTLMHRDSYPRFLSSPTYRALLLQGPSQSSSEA
* hit, by the source's call; i = inactive; ? = inconclusive; . = no result shown; + = active, no number; [ ] = another dose, or the depositor's remark. Unless noted, no rule for the calls is given here.

SMILES	RGS16-Gao	RGS4-Gao reg	RGS8-Gao	GSH bead fluor	RGS7-Gao	Avidin bead fluor	Avidin counter	RGS8-Gao confirm	RGS7-Gao confirm	RGS16-Gao single	RGS4-Gao confirm	RGS19-Gao single	others
CCc1nnc(NC(=O)c2cc(S(=O)(=O)N3CCOCC3)ccc2N2CCCCC2)s1	+[activator]	+[activator]	393*[activator]	73	+[activator]	897*	3	104	77	89	88	58
CN(C)/C=C1\C=C2C(=O)c3ccccc3N2C1=O	224*[activator]	242*[activator]	137	.	?	92*	1	143*[activator]	355*[activator]	268*[activator]	271*[activator]	374*[activator]
CC(=O)c1c(C(C)=O)c(C)n(NC(=O)c2ccc(Cl)cc2)c1C	174	194*[activator]	108	21	163*[activator]	71*	-1	109	112	110	112	124
FC(F)Sc1nc(-c2ccccc2)c(-c2ccccc2)n1C(F)F	106	117	100	19	174*[activator]	100*	-1	102	97	100	100	86	RGS-Gao=117*
O=C(CSc1nc2ccc(Cl)cc2[nH]1)NCCc1ccccc1	99	100	101	5	100	14	.	.	.	.	.	.
Cn1c(SCC(=O)NCCN2C(=O)CSC2=O)nnc1-c1ccccc1	130	124	107	9	213*[activator]	138*	-1	103	105	103	104	103	RGS-Gao=124*
Oc1ccc(C=Nc2cccc3ncccc23)c(O)c1	101	99	102	23	97	15	.	.	.	.	.	.
Cc1ccc(C(C(=O)NC(C)(C)C)N(Cc2ccccc2)C(=O)c2snc(C(N)=O)c2N)o1 (configuration not stated)	92	110	92	10	161*[activator]	128*	2	103	99	105	100	105	RGS-Gao=110*
COC(=O)/C=C1\OC(c2ccccc2)=CC1=O	90	98	90	11	93	7	.	.	.	.	.	.
Cc1nc(N)nc(N)c1/C=C/C(C)(C)c1ccc(Cl)cc1	99	100	101	7	97	7	.	.	.	.	.	.
CCCCc1cc(=O)oc2cc(C)c(CN3CCCC3)c(O)c12	175*[activator]	139	129	29	160*[activator]	15	1	93	90	92	92	61	RGS-Gao=139*
Cn1c(SCC(=O)N/N=C/C=C\c2ccccc2[N+](=O)[O-])nc2ccccc21	23*	89	73	5	93	1	i	105	106	104	106	103	RGS-Gao=89*
O=C(Nc1ccccc1)Nc1nccs1	101	98	103	14	97	34	.	.	.	.	.	.
CCNC(=S)Nc1ccc(S(=O)(=O)Nc2cc(C)nc(C)n2)cc1	107	99	100	21	104	11	.	.	.	.	.	.
O=C(NNc1ccccc1C(F)(F)F)c1sccc1Br	100	98	100	.	?	6	.	.	.	.	.	.
CCCCn1nnc(NC(=O)c2cc3ccccc3o2)n1	426	134	148*[activator]	33	127	4	1	110	119	111	115	106	RGS-Gao=134*
COc1ccccc1CNC(=O)CCSCc1cccc(Cl)c1	241	99	146*[activator]	15	98	15	-1	104	96	104	99	110	RGS-Gao=99*
CC1=CC2=NC(=O)/C(=C\c3ccc(-c4ccc(Cl)cc4)o3)C(=N)N2O1	429	153*[activator]	115	9	167*[activator]	208*	2	103	101	113	96	236*[activator]
CC1S/C(=N/N=C/c2ccco2)N(Cc2ccc(F)cc2)C1=O (configuration not stated)	100	100	98	.	?	5	.	.	.	.	.	.
Cc1cc(NC(=O)CSc2nc3c(c(=O)n2-c2ccc(Br)cc2)SCC3)no1	36	86	82	16	92	5	.	.	.	.	.	.
O=C(Cn1c(=O)oc2cccnc21)Nc1ccc(C(F)(F)F)cc1	99	97	100	.	?	10	.	.	.	.	.	.
O=C(NCCCN1CCN(c2ccc(F)cc2)CC1)c1cccc(N2CCCC2=O)c1	89	92	98	16	89	23	.	.	.	.	.	.
CCOc1ccccc1NC(=S)Nc1ccc(S(N)(=O)=O)cc1	99	101	99	10	99	9	.	.	.	.	.	.
Cc1ccc(Cl)cc1NC(=O)COC(=O)C1CC1	57	103	90	12	99	16	.	.	.	.	.	.
COc1ccccc1OCc1nc(C#N)c(N2CCCC2)o1	-34	22*	16*	23	13*	0	0	98	92	97	95	91
CCN1CC=C2C(C#N)=C(N)C(C#N)(C#N)C(CCc3ccccc3)C2C1 (configuration not stated)	104	106	102	5	101	7	.	.	.	.	.	.
O=C(COC(=O)/C=C/c1ccccc1)NCc1ccccc1Cl	106	102	103	17	104	25	.	.	.	.	.	.
Cc1ccnc(NS(=O)(=O)c2ccc(N3C(=O)Nc4ccccc4N3O)cc2)c1	104	105	102	12	101	9	.	.	.	.	.	.
Cn1c2c(c(=O)n(C)c1=O)CN(Cc1ccc3c(c1)OCO3)CN2	222*[activator]	104	133	59	100	6	2	97	96	99	100	112	RGS-Gao=104*
